The supplement of paper PMC10849652
Of roughly 7,900 targets only a part is listed; those with a hit were picked by preference. About 0.6% of all pairs of compound and target were hits.

Tests used:
Assay in all cases: log2 fold change, soluble protein after heating vs DMSO (PISA); higher = thermal stabilisation; K562 cells, 10 uM, 30 min; active = over 0.2 and 3.5 SD of the protein, either way, in both replicates (recomputed)
[1] = compound: Cc1ccc(NC(=O)c2ccc(CN3CC[C@H](N(C)C)C3)c(C(F)(F)F)c2)cc1Nc1nccc(-c2cncnc2)n1 [bafetinib]
Summary of the method: (§1)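 K562 cells (2×10^6 cells/mL) were treated with 10 μM compound for 30 min, and aliquots were heated for 3 min over 48°C-58°C. Pooled aliquots were extracted in PBS with 0.5% NP-40 at 4°C, and the supernatant after 21,000xg for 90 min was measured by TMTpro 16plex LC-MS/MS with channel sums equalised. Reported thermal stability, relative to control samples and from duplicates, is a log2 fold change.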

[2] = compound: Cc1cccc(CC(=O)N2CCc3c2ccc(-c2cn(C)c4ncnc(N)c24)c3F)n1
Summary of the method: as §1

[3] = compound: Cc1cn(-c2cc(NC(=O)c3ccc(C)c(Nc4nccc(-c5cccnc5)n4)c3)cc(C(F)(F)F)c2)cn1 [nilotinib]
Summary of the method: as §1

[4] = compound: Cc1nc(Nc2n[nH]c3c2CN(C(=O)N[C@H](CN(C)C)c2ccccc2)C3(C)C)c2sccc2n1
Summary of the method: as §1

[5] = compound: Cc1nc(Nc2ncc(C(=O)Nc3c(C)cccc3Cl)s2)cc(N2CCN(CCO)CC2)n1 [dasatinib]
Summary of the method: as §1

[6] = compound: Cc1ncc(-c2ccnc(Nc3ccc(S(C)(=O)=O)cc3)n2)n1C(C)C
Summary of the method: as §1

[7] = compound: Cn1cc(-c2ccc3c(c2)CCN3C(=O)Cc2cccc(C(F)(F)F)c2)c2c(N)ncnc21
Summary of the method: as §1

[8] = compound: Cn1cc(-c2ccc3nnc(C(F)(F)c4ccc5ncccc5c4)n3n2)cn1
Summary of the method: as §1

[9] = compound: Cn1cncc1[C@@](N)(c1ccc(Cl)cc1)c1ccc2c(c1)c(-c1cccc(Cl)c1)cc(=O)n2C [tipifarnib]
Summary of the method: as §1

[10] = compound: FC(F)(F)c1ccc(/C=C/c2nc(COc3ccc(CCCCn4ccnn4)cc3)co2)cc1 [mubritinib]
Summary of the method: as §1

Measured: log2 fold change

PIP4K2B (UniProt P78356)
Sequence of UniProt P78356 (P78356 whole entry, looked up): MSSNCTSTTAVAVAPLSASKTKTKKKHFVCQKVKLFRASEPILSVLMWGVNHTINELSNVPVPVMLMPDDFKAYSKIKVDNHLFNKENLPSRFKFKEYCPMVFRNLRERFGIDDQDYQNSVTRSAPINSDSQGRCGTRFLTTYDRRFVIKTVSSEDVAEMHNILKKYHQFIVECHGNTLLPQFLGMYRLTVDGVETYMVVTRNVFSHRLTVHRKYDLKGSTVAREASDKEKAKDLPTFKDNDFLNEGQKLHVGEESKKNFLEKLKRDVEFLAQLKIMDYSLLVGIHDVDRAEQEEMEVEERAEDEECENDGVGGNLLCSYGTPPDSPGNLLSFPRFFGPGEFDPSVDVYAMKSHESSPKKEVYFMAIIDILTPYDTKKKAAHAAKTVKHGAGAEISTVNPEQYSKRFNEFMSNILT
inactive: [1] 0.258 | [2] 0.011 | [3] 0.085 | [4] 0.05 | [5] 0.139 | [7] 0.055 | [8] 0.172 | [9] -0.03 | [10] -0.083
active: [6] 0.538

PRKCE (UniProt Q02156)
active: [4] -0.335
inactive: [1] 0.001 | [2] 0.02 | [3] -0.024 | [5] -0.118 | [6] 0.004 | [7] 0.051 | [9] -0.049 | [10] 0.052

PJA2 (UniProt O43164)
inactive: [1] -0.121 | [2] -0.072 | [3] 0.023 | [4] -0.021 | [5] 0.036 | [6] -0.04 | [7] -0.06 | [8] 0.008 | [9] 0.071 | [10] 0.018

PPP2R5B (UniProt Q15173)
Sequence of UniProt Q15173 (Q15173 whole entry, looked up): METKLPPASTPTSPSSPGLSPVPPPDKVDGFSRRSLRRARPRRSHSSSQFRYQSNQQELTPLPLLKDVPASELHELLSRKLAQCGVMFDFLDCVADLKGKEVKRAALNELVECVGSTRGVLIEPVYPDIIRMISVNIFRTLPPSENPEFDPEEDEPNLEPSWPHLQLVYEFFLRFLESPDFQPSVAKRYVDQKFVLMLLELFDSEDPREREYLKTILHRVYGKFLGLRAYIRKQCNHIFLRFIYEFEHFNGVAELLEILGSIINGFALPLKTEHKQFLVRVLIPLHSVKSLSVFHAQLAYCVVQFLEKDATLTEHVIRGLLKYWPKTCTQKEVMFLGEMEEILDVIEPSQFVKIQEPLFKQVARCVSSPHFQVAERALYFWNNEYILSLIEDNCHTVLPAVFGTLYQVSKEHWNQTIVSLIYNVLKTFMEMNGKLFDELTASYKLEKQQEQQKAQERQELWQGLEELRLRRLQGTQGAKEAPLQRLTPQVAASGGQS
inactive: [1] 0.006 | [2] -0.057 | [3] -0.187 | [4] 0.095 | [5] -0.047 | [6] -0.042 | [9] -0.067 | [10] -0.023

PIK3CB (UniProt P42338)
inactive: [1] -0.075 | [2] 0.028 | [3] -0.084 | [4] -0.056 | [5] -0.209 | [6] 0.034 | [7] -0.002 | [8] 0.049 | [9] -0.105 | [10] 0.037

PHKA1 (UniProt P46020)
inactive: [1] 0.023 | [2] -0.004 | [3] -0.233 | [4] -0.021 | [5] -0.303 | [6] 0.023 | [7] 0.027 | [8] -0.092 | [9] 0.083 | [10] -0.04

PHAX (UniProt Q9H814)
inactive: [1] -0.056 | [2] -0.117 | [3] 0.028 | [4] -0.176 | [5] 0.03 | [6] -0.096 | [7] -0.033 | [8] 0.006 | [9] 0.011 | [10] 0.013

PIGH (UniProt Q14442)
Sequence of UniProt Q14442 (Q14442 whole entry, looked up): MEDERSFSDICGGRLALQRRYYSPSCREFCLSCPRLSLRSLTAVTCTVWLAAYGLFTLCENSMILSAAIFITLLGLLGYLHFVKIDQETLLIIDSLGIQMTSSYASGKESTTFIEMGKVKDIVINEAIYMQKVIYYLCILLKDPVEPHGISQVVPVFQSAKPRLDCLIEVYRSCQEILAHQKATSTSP
inactive: [1] -0.037 | [2] -0.01 | [5] -0.053 | [7] 0.099 | [8] 0.009 | [9] 0.056 | [10] 0.04

PTPMT1 (UniProt Q8WUK0)
inactive: [1] -0.16 | [2] -0.003 | [3] 0.069 | [4] -0.013 | [5] -0.138 | [6] 0.029 | [7] -0.056 | [8] -0.132 | [9] 0.026 | [10] -0.006

POLR3D (UniProt P05423)
inactive: [1] -0.052 | [2] 0.044 | [3] 0.023 | [4] -0.125 | [5] 1.17 | [6] 0.057 | [7] -0.082 | [8] 0.046 | [9] 0.018 | [10] -0.072

PIGT (UniProt Q969N2)
Sequence of UniProt Q969N2 (Q969N2 whole entry, looked up): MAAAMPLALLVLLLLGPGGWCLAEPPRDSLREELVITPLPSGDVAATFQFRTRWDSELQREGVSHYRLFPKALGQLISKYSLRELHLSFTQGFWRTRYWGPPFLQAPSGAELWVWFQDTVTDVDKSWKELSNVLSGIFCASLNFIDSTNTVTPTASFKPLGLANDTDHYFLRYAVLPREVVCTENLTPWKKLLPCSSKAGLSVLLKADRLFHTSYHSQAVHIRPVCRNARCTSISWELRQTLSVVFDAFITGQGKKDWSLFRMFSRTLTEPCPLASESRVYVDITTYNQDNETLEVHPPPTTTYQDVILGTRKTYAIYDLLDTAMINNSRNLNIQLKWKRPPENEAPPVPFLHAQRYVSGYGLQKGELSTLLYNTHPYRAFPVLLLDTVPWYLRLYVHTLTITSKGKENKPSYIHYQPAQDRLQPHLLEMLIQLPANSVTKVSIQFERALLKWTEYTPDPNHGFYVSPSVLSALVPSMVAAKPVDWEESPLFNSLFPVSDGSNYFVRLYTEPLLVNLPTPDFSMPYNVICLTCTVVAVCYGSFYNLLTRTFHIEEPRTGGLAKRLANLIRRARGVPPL
inactive: [1] -0.042 | [2] 0 | [3] -0.029 | [4] 0.046 | [5] -0.031 | [6] -0.028 | [7] -0.011 | [8] 0.003 | [9] -0.029 | [10] -0.037

PDE4DIP (UniProt E9PS60)
inactive: [7] -0.007

PHC3 isoform 7 (UniProt Q8NDX5)
inactive: [1] 0.222 | [3] -0.187 | [4] 0.01 | [6] 0 | [7] 0.018 | [9] -0.016 | [10] 0.191

PCBP2 (UniProt F8VZX2)
inactive: [1] 0.029 | [3] 0.029 | [4] -0.112 | [5] -0.144 | [6] 0.049 | [7] -0.022 | [8] -0.196 | [10] -0.153

PRKD3 (UniProt O94806)
Sequence of UniProt O94806 (O94806 whole entry, looked up): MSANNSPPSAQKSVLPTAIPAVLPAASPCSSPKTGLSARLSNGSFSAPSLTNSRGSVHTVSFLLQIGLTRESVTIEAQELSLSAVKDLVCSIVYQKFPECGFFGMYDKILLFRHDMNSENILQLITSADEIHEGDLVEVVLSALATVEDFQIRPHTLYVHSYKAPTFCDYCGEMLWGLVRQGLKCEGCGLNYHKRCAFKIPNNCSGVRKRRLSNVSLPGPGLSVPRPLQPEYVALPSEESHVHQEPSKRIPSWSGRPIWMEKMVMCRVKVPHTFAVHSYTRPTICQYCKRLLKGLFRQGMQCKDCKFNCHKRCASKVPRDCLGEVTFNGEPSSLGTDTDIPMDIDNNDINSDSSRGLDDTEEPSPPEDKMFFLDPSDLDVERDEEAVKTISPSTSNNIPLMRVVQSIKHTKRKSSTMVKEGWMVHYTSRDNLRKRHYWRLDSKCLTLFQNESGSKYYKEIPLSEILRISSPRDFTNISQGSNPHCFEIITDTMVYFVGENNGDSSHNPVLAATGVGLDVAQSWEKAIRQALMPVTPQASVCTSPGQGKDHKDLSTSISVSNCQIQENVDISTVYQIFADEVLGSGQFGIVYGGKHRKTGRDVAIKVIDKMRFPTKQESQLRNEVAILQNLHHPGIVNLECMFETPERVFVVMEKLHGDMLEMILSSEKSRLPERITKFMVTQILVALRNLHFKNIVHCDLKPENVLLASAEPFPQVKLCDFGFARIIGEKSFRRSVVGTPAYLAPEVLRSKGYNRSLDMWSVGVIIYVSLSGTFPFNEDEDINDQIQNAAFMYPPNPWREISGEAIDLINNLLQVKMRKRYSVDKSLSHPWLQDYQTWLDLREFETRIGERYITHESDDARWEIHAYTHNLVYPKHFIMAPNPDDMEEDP
inactive: [1] -0.011 | [2] -0.231 | [5] -0.258 | [7] -0.079 | [8] 0.006 | [10] -0.062

PDE4A (UniProt P27815)
inactive: [1] -0.157 | [7] -0.016 | [8] 0.021 | [9] -0.108

PCNX1 (UniProt Q96RV3)
Sequence of UniProt Q96RV3 (Q96RV3 whole entry, looked up): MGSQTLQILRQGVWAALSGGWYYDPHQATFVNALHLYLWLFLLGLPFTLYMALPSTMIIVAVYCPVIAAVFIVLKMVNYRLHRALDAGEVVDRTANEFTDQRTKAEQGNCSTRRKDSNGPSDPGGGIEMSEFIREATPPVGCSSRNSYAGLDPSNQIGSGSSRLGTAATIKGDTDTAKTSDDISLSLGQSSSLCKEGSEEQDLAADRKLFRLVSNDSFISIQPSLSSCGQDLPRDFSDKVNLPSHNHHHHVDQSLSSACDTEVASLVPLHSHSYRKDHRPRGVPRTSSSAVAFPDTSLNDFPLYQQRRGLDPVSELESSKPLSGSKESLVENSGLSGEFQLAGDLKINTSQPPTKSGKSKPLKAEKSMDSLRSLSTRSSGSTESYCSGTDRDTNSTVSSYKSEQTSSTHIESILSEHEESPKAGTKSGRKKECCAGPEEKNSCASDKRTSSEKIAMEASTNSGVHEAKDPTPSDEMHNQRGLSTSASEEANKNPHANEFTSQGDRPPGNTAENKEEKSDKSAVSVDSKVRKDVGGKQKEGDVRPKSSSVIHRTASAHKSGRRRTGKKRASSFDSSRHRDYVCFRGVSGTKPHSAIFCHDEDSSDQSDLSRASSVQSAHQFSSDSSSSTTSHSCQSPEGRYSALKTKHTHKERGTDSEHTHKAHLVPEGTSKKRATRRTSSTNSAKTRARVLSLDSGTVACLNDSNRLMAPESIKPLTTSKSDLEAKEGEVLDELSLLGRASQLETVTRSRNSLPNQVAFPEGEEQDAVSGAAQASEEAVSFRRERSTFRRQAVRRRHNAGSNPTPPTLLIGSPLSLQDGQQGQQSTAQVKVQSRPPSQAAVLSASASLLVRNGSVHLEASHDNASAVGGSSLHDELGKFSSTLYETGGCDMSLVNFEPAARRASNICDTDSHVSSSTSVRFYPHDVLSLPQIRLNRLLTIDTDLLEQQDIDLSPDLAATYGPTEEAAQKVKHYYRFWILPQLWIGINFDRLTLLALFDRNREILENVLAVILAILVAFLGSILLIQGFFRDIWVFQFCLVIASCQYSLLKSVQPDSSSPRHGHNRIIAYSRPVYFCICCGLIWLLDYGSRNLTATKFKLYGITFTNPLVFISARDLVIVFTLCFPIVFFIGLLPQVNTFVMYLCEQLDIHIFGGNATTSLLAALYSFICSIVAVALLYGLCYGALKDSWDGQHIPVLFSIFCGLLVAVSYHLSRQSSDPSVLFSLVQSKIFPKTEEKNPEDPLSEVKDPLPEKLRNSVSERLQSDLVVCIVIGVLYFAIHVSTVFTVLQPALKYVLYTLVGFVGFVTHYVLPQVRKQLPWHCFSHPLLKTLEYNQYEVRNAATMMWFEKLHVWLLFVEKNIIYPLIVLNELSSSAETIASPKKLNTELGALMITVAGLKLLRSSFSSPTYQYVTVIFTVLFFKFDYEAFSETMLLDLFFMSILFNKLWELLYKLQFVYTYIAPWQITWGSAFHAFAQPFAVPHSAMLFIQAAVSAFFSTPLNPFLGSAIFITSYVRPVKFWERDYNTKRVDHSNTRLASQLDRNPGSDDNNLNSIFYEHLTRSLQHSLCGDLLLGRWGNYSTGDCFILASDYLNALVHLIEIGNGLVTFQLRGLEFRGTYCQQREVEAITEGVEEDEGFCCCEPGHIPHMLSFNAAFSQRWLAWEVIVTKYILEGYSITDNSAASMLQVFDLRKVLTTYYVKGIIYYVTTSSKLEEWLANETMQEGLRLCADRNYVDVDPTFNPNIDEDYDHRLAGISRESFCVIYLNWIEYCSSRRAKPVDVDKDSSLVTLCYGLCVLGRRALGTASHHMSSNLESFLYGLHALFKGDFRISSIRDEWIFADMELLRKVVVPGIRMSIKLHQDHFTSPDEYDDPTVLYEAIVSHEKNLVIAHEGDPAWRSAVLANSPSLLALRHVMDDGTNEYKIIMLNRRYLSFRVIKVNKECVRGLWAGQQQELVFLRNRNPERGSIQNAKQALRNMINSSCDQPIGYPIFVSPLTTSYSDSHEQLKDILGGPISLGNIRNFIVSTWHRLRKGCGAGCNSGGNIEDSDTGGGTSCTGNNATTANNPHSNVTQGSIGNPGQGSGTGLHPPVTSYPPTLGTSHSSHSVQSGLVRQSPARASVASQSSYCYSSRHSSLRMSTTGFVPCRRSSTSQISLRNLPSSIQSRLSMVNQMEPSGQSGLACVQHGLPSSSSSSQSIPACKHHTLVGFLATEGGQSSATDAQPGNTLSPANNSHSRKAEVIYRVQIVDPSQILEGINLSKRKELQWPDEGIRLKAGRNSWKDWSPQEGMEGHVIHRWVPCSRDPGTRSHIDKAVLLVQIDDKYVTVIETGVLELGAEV
inactive: [1] -0.112 | [3] 0.007 | [4] 0.009 | [6] 0 | [9] 0.305 | [10] -0.019

POLB (UniProt P06746)
inactive: [2] -0.081 | [3] -0.103 | [4] -0.134 | [5] -0.04 | [6] 0.009 | [7] 0.143 | [8] -0.133 | [9] 0.043

PCF11 (UniProt O94913)
inactive: [1] -0.099 | [2] 0.078 | [7] -0.095 | [8] 0.007 | [9] 0.168 | [10] 0.179

PAN2 (UniProt Q504Q3)
inactive: [1] -0.052 | [3] -0.123 | [4] -0.02 | [5] 0.013 | [6] -0.09

PRKX (UniProt P51817)
inactive: [1] -0.039 | [10] 0.108

POLR2M (UniProt Q6EEV4)
Sequence of UniProt Q6EEV4 (Q6EEV4 whole entry, looked up): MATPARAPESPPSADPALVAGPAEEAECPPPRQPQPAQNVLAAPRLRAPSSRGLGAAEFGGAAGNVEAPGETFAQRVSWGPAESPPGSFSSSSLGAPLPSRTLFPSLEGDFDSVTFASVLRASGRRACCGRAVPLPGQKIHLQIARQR
inactive: [1] -0.215 | [3] 0.107 | [4] -0.016 | [5] -0.003 | [6] -0.022 | [7] 0.135 | [9] -0.095 | [10] 0.035

PSMA3 (UniProt H0YJ03)
inactive: [5] 0.133 | [7] 0.036 | [8] -0.017 | [9] 0.02

PTP4A2 (UniProt Q12974)
inactive: [1] -0.045 | [3] 0.007 | [4] -0.056 | [5] 0.089 | [7] 0.094 | [8] -0.013 | [9] 0.048 | [10] 0.047
active: [6] -0.43

PUM1 (UniProt Q14671)
inactive: [2] -0.202 | [5] -0.207 | [7] 0.229

PIM1 isoform 2 (UniProt P11309)
inactive: [2] -0.263 | [10] 0.721

PSMD8 (UniProt K7EK21)
inactive: [7] -0.216

PSD3 (UniProt Q9NYI0)
inactive: [3] -0.117 | [4] 0.029 | [6] 0.014 | [7] -0.002 | [8] 0.071 | [9] -0.062 | [10] -0.035

PPP2R5C isoform 2 (UniProt Q13362)
inactive: [1] 0.046 | [8] 0.037 | [10] -0.057

POGZ (UniProt Q7Z3K3)
inactive: [2] 0.174 | [5] -0.318 | [7] 0.072 | [8] 0.061 | [9] -0.124

PSMC1 (UniProt G3V4X1)
inactive: [2] -0.579 | [3] -0.195 | [4] 0.042 | [6] -0.046 | [7] 0.066 | [9] 0.479
